Tests used:
Test in all cases: PBM binding z-score (relative to random genomic background probes); higher = stronger binding; sequences stand for … in GC…GCGATTGACAGCGTAGAATGAAGG
[1] = system: FXR:RXRa (NR concentration 270 nM, RXRa partner concentration 90 nM)
In short: (§1)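 Custom Agilent 4×180K protein-binding microarrays carried double-stranded probes, each with a 34-nt variable region. These regions held direct-repeat seeds, single-nucleotide variants, half-site ablations and random human genomic background sequences. Ligand-free nuclear receptor dimers were incubated on the arrays for 1 h, antibodies against each partner (one per run) detected binding, and scanned fluorescence was regression-normalized. Binding z-scores take the random background probes as reference.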

[2] = system: LXRa:RXRa (NR concentration 270 nM, RXRa partner concentration 90 nM)
In short: as §1

[3] = system: LXRa homodimer (NR concentration 270 nM)
In short: as §1

[4] = system: LXRb:RXRa (NR concentration 270 nM, RXRa partner concentration 90 nM)
In short: as §1

[5] = system: LXRb homodimer (NR concentration 270 nM)
In short: as §1

[6] = system: PPARa:RXRa (NR concentration 270 nM, RXRa partner concentration 90 nM)
In short: as §1

[7] = system: PPARg:RXRa 270nM:90nM, anti-RXR (NR concentration 270 nM, RXRa partner concentration 90 nM)
In short: as §1

[8] = system: PPARg:RXRa 30nM:10nM, anti-RXR (NR concentration 30 nM, RXRa partner concentration 10 nM)
In short: as §1

[9] = system: PPARg:RXRa 90nM:30nM, anti-RXR (NR concentration 90 nM, RXRa partner concentration 30 nM)
In short: as §1

[10] = system: PPARg:RXRa DBDmut IVT, anti-RXR (DBD mutation: RXRa K156A/R161A, NR concentration 270 nM, RXRa partner concentration 90 nM)
In short: as §1

[11] = system: PPARg:RXRa IVT, anti-PPARg (NR concentration 270 nM, RXRa partner concentration 90 nM)
In short: as §1

[12] = system: PPARg DBDmut:RXRa IVT, anti-PPARg (DBD mutation: PPARg1 K132A/R137A, NR concentration 270 nM, RXRa partner concentration 90 nM)
In short: as §1

[13] = system: PPARg DBDmut IVT, anti-PPARg (DBD mutation: PPARg1 K132A/R137A, NR concentration 270 nM)
In short: as §1

[14] = system: PPARg homodimer (NR concentration 180 nM)
In short: as §1

[15] = system: PXR:RXRa (NR concentration 270 nM, RXRa partner concentration 90 nM)
In short: as §1

[16] = system: PXR homodimer (NR concentration 270 nM)
In short: as §1

[17] = system: RARa:RXR (NR concentration 270 nM, RXRa partner concentration 90 nM)
In short: as §1

[18] = system: RARa homodimer (NR concentration 270 nM)
In short: as §1

[19] = system: RARb:RXRa (NR concentration 270 nM, RXRa partner concentration 90 nM)
In short: as §1

[20] = system: PPARg:RXRa (NR concentration 180 nM, RXRa partner concentration 90 nM)
In short: as §1

Sequence	PBM binding z-score [1]	PBM binding z-score [2]	PBM binding z-score [3]	PBM binding z-score [4]	PBM binding z-score [5]	PBM binding z-score [6]	PBM binding z-score [7]	PBM binding z-score [8]	PBM binding z-score [9]	PBM binding z-score [10]	PBM binding z-score [11]	PBM binding z-score [12]	PBM binding z-score [13]	PBM binding z-score [14]	PBM binding z-score [15]	PBM binding z-score [16]	PBM binding z-score [17]	PBM binding z-score [18]	PBM binding z-score [19]	PBM binding z-score [20]
CCTACTGGGCCAAAGGTCATAGATTCCAATGCTC	4.64	4.61	3.46	4.47	0.244	6.34	10.5	11	11.5	5.3	7.19	0.0659	-0.0407	4.53	5.14	1.46	6.41	1.47	4.4	
GATACAGGGTCATCTAGAGGCCAGAGTATGGAAA	6.84	5.02	0.214	4.22	0.201	5.87	5.65	2.33	4.1	1.93	3.6	0.707	0.0112	3.91	4.97	0.378	6.28	0.58	4.48	
TTAACAAGGTGAAAGGTCGTTGATGCACGCCTTG	3.99	3.48	0.202	2.81	-0.19	6	8.81	9.66	9.79	4.84	5.57	0.666	0.131	2.13	3.92	0.791	5.73	-0.215	3.09	
CGTCCAAGGTCAATTCTAGGTCAGTGAAAGCATT	6.85	5.63	3.88	4.73	2.2	5.01	4.59	1.17	3.25	3.48	4.72	0.615	0.0326	7.64	4.96	1.82	6.11	1.9	5.19	
CGTCCAAGGTCAGAGAGGTCAGTGTATGCCGAGT	6.02	5.1	3.33	4.4	0.458	4.71	3.98	0.927	2.53	2.75	3.39	-0.0469	0.446	3.62	5.92	12.1	5.19	1.5	5.16	
ACTTACGGGTCAAGGAGGTTATAGCACGCGTATA	6.35	4.93	1.1	4.17	0.922	5.72	5.1	2.1	3.84	2.9	3.94	1.06	0.844	2.7	4.24	1.47	4.99	1.24	4.09	
CGAACTAGGTCCTTGACAGGACAGTGAATAGTAA	-0.28	-0.522	0.156	-0.566	-0.907	0.107	0.252	-0.201	-0.145	3.56	2.67	-0.17	0.14	-0.238	-0.527	-0.0323	-0.228	-0.233	-0.0437	
CCAGACAGGTGAAAGGTAACTCCGTCTGGTACGC	0.568	0.648	-0.506	0.857	-0.698	3.32	5.65	3.94	5.52	1.67	2.94	-0.44	-0.311	1.15	0.836	-0.734	1.5	0.043	1.23	
CAAAGTAGGTCACGAAAGGTCAAAGTCGAATGAC	7.64	8.17	8.05	7.39	2.7	6.63	8.58	7.11	8.91	8.95	9.16	2.49	0.871	5.21	7.05	2.22	7.43	4.05	5.68	
ATATCTAGGTAAAAGTTCAGTGAATCCCGAGGAT	0.694	1.43	1.24	1.15	0.657	5.76	9.29	9.08	10.4	6	6.34	1.91	1.42	1.87	2.33	1.9	1.6	1.5	2.56	
ACTAGCAGGCCAAAGGTCACTCAAGATTAGTCCG	4.72	4.93	2.36	4.8	0.456	6.05	8.65	8.65	9.39	2.74	5.44	-0.0674	0.109	1.96	5.11	0.886	5.72	0.747	4.81	
GGAACTAGGGCAAAGTTGATAGCATCTGTCGACG	-0.124	-0.2	-0.596	0.16	-0.519	5.37	8.84	8.63	9.67	7.94	7.8	3.88	2.6	2.98	-0.217	-0.423	0.0303	-0.192	1.48	
CGTCGAAGGTCAATGCTAGGTCAGTGAAAGCATT	6.95	5.54	2.6	4.32	0.906	5.41	4.82	1.4	3.63	2.56	3.93	-0.174	-1.09	4.55	4.73	0.726	6.43	0.867	5.19	
TCTTGTTGATCAAAGGTTAAGAAAGCCGAAGCCT	1.37	2.26	0.368	2.11	0.469	3.71	6.29	5.57	6.85	1.8	2.11	1.32	0.442	1.36	1.74	0.07	2.31	0.624	2.04	
TAGCCTAGGTGATTGGGCCAGTATAGTACGCATC	-0.581	-0.692	-0.293	-0.59	-0.51	-0.146	-0.141	-0.21	-0.578	0.598	1.35	-0.207	-0.683	-0.347	-0.55	-0.684	-0.276	-0.504	-0.13	
TTACCAAGGTGAAGGTCGTGGATCCCTCTGTAGA	1.6	1.33	0.0601	1.45	-0.935	3.03	4.71	2.78	4.4	2.23	3.55	-0.363	0.188	0.731	1.53	-0.1	2.38	-0.307	2.4	
CGTCCAAGGTCAGAGAGGTCAGTGACTGCCGAGT	6.33	5.11	3.23	4.11	0.108	4.74	4.2	1	2.64	3.1	3.54	-0.0571	-1.2	5.16	6.06	11.3	5.75	2.55	5.28	
ACTCGGAGGATAAAGGTCAGAGCTACGCCAGTGA	3.3	3.42	1.27	2.83	0.273	4.23	6.4	5	6.8	0.595	3.02	-0.0489	0.296	4.61	3.25	0.221	4.24	2.08	4.01	
TTACCAAGGTAAAAGGTCGTTGATGCACGCCTTG	2.52	2.49	0.274	2.25	0.0385	4.46	6.8	5.65	6.87	0.76	3.59	0.399	0.573	1.67	3.07	0.505	4.08	0.101	2.28	
CCTGCTAGGACAATGGTCAGCTAAAGCAGCTCGC	-0.67	-0.803	-0.499	-0.869	-1.1	-0.776	1.2	-0.505	0.711	0.194	-0.56	-1.25	-2.24	-1.14	-0.961	-0.715	-0.928	-0.846	0.219	
CAAACTAGGTCAAAGGTCAAAGACGAGCCAACCA	8.68	7.43	5.15	7.3	2.82	7.71	11.5	15.4	14.3	8.8	9.63	6.19	7.03	8.08	7.17	1.87	9.19	4.59	5.96	
CATACACGGTCAGCTAGGCCAGAGTAGGGACGGC	0.00236	0.294	-0.0294	-0.523	0.421	-0.409	-0.257	-0.34	-0.382	-0.275	0.556	0.102	0.44	0.0796	-0.388	-0.264	-0.295	0.385	2.49	
GGAACGGGGGCATTCGAGTTGATAGCATGGCGAT	3.01	4.03	0.603	4.98	6.54	3.99	4.08	1.54	3.65	3.24	5.37	8.85	10.9	1.37	5.15	3.02	2.94	0.259	2.9	
GATACAGGGTCAAGGCCAGAATACGCGTATTGAT	6.98	4.25	0.231	4.25	0.223	5.84	5.74	2.61	4.58	2.36	4.04	0.884	0.396	2.82	3.9	0.4	4.79	0.95	4.6	
CCTACTGGGCCAAAACGGTCATTGATGCCGATAA	-0.421	-0.427	0.0364	-0.333	-0.867	0.309	0.904	-0.186	0.162	2.93	2.65	0.0613	0.25	0.299	-0.497	-0.344	-0.365	-0.523	0.875	
TTACCAAAGTGAAAGGTCGTTGATGCACGCCTTG	1.49	1.82	0.432	1.57	-0.402	3.17	5.13	2.97	5.02	-0.147	1.43	0.177	0.436	1.39	2.3	0.329	2.39	-0.107	1.86	
TCTTGTAGATCAAAGGTCAAGAAAGCCGAAGCCT	4.71	5.21	2.41	5.03	1.25	6.32	9.37	8.45	10.1	2.63	4.93	-0.0392	0.612	2.55	4.83	0.853	6.09	0.488	4.74	
ACTAGCAGGTCAAGGGTCACTCAAGATTAGTCCG	6.89	5.73	2.16	4.88	0.671	6.3	9.23	8.21	10.3	4.43	6.12	1.23	1.92	3.91	5.82	0.469		1.38	4.86	
CCTGCTCGGTCAATGGTCAGCTAAAGCAGCTCGC	0.351	0.448	-0.0838	-0.541	-0.234		1.43	-0.317	0.846	0.753	0.0131	-1.19	-1.21	-0.242	-0.189	-0.933	0.252	-0.686	2.28	-0.00581
GCTTCCGGGTCAAAGGTTATAGCATGAATAGAAT	7.32	5.48	0.542	5.76	0.776	6.97	9.9	10.7	11.4	6.02	6.82	2.92	1.77	4.67		0.927	8.48	0.795	4.45	

Source: the supplement of paper PMC6555819
